A selection: hits, their analogues and other compounds. The true share with any hit is near 7.8%.
HCV inh: HCV inhibition. Huh7.5.1 HCVcc-Cre infection, luciferase reporter, 44 h. 3.4% of 340,000 active. Potency, µM (doses to about 41.8 µM), for inactives: at the top dose activity change, negative = inhibition, most hits filed as inhibitors; active means well fitted inhibition curve with a large enough effect; inconclusive means small, poorly fitted or top-dose-only effect, or another doubt; inactive means no such curve, though single readings can be large or run the other way; further: potency means the concentration at half of the fitted maximal effect
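Infectious HCV cell culture screen: compound-treated cells (1,000/well, pre-plated 4 h) are infected with HCVcc-Cre at roughly 0.5 moi and grown 44 h. Infection is quantified by luciferase signal after 15 min substrate incubation at room temperature.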
Vaccinia mCherry: vaccinia inhibition (mCherry reporter). Vaccinia virus mCherry reporter infection, fluorescence. Potency, µM (series often up to 36.5 µM), for inactives: at the top dose activity change, negative = inhibition, most hits filed as inhibitors. 0.63% of 310,000 active. AID 720579; calls by dose curve; tested in A549 cells; further: potency means the concentration at half of the fitted maximal effect; nearly all actives have a fitted effect of over 35% in size
Lassa entry inh: inhibitors of Lassa virus binding or cell entry; AID 540256; Lassa virus pseudotype entry inhibition, cell reporter; Potency, µM (titrated, usually from 37.9 µM), for inactives: at the highest dose activity change, negative = inhibition, actives largely listed as inhibitors; 1.2% of 300,000 active; calls by dose curve; tested in HEK293 cells; further: potency means the concentration at half of the fitted maximal effect; nearly all actives have a fitted effect of over 50% in size
HCMV inh: human cytomegalovirus inhibition; HFF cells, HCMV-luciferase reporter, 72 h; stronger effect = lower value; activity change, negative = inhibition, % at 57.5 µM; 4.5% of 410,000 active; AID 1259415; in the data active means activity change below about -60%; inconclusive means no clear call, values can overlap the other calls; inactive means above about -39%
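Compounds were evaluated in HFFs infected with an HCMV luciferase reporter virus (MOI 1 PFU/cell). Luciferase in lysates collected 72 h post infection served as the replication measure.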
VACV Venus inh: inhibitors of vaccinia virus (Venus reporter); Potency, µM (doses to about 36.5 µM), without a hit: at the highest dose activity change, negative = inhibition, usual class: inhibitors; 0.46% of 330,000 active; Vaccinia virus Venus reporter expression, fluorescence; calls by dose curve; tested in A549 cells; further: potency means the concentration at half of the fitted maximal effect; nearly all actives have a fitted effect of over 30% in size
Marburg entry inh: Marburg virus entry inhibition; Marburg virus pseudotyped entry inhibition, cell reporter; Potency, µM (series often up to 37.8 µM), for inactives: at the highest dose activity change, negative = inhibition, actives largely listed as inhibitors; 1.8% of 300,000 active; AID 540276; calls by dose curve; tested in HEK293 cells; further: potency means the concentration at half of the fitted maximal effect
* = called active by the depositor; i = inactive; ? = inconclusive; . = no result given; + = active, no number; ! = repeats disagree; [ ] = dose if it differs, or a comment. On the % scale 0 is the no-effect control and ±100 the full control effect.

SMILES	HCV inh	Vaccinia mCherry	Lassa entry inh	HCMV inh	VACV Venus inh	Marburg entry inh
Cc1cccc(Cc2c(C)nc3nc(SCC(=O)NCc4ccc(F)cc4)nn3c2C)c1	.	-29.2%	-13.9%[46.1 µM]	2.7	-27.8%	-7.6%[46.1 µM]
COc1ccccc1-c1ccnc(-n2ncc(C(=O)N3CCCCC3c3cccnc3)c2C)n1 (stereo not given)	.	i	.	.	-7.7%	.
O=C(CCNC(=O)c1ccc([N+](=O)[O-])cc1)NC1CCCc2ccccc21 (stereo not given)	9.7%	-2.4%	?	-1.9	13.0%	2µM*
CCc1cnc2c(c1SCC(=O)NCc1ccccc1)c(=O)n(C)c(=O)n2C	.	-10.6%	-12.1%[46.1 µM]	6.7	-2.0%	.
COCCNc1nnc(SC(C)C(=O)Nc2ccc(-c3nc4ccc(C)cc4s3)cc2)s1 (stereo not given)	6.31µM*	?	?	29.9	?	?
COc1ccc(COCC(O)CN2CCN(S(=O)(=O)c3c(F)cccc3F)CC2)cc1OC (stereo not given)	35.5µM*	-19.0%	-19.4%	-5.2	-3.7%	-16.5%
Cc1nn(Cc2ccc(Cl)c(Cl)c2)c(C)c1NC(=O)c1cc(-c2ccc3c(c2)OCO3)on1	?	.	?	-72.9*	.	6.51µM*
CCOC(=O)c1ccc(NC(=O)CCc2nc(-c3ccccc3Cl)no2)cc1	11.2µM*	.	?	-32.8	.	?
CCCOc1ccc([C@@H]2C3CN(C(=O)OCC)CC=C3C(C#N)=C(N)C2(C#N)C#N)cc1OC (stereo not given in full)	-19.7%	.	10.3µM*	-21.3	.	-0.1%
O=C(COc1ccc(-c2ccccc2)cc1)N/N=C/c1cc(O)ccc1Br	-14.9%	-11.5%	1.2%	-61.0*	?	5.8%
CN(CCO)C(=O)c1cn(C2CCN(Cc3cccc(C(F)(F)F)c3)CC2)nn1	.	-1.6%	.	.	-4.7%	.
CCOc1cc(/C=C(/C#N)c2nc3ccccc3[nH]2)ccc1Oc1ccc([N+](=O)[O-])cn1	?	i	?	-22.1	-24.1%	?
C[C@H]1[C@@H](NC(=O)Nc2ccc(C(F)(F)F)cc2)CC[C@@]23CCCN2C(=O)CCC[C@@H]13	.	.	.	-27.3	.	.
CCOC(=O)C1CCN(C(=O)CSc2cc(=O)n(CC)c3ccccc23)CC1	11.2µM*	-4.3%	-22.2%[14.3 µM]	5.8	-17.7%	0.5%
CC(=O)NC(CCS(C)(=O)=O)C(=O)Nc1cc(Cl)ccc1Cl (stereo not given)	9.5%	i	1.3%	158.6	-4.1%	2.5%
Cc1ccc2nc(-c3ccc(SCC(=O)Nc4ccc5c(c4)OCCO5)nc3)[nH]c2c1	?	-25.5%	?	45.2	-13.5%	-14.2%
O=[N+]([O-])c1ccc2nc(NN=Cc3ccc(O)cc3)sc2c1	1.0%	3.16µM*	-24.8%[46.1 µM]	-61.7*	?	?
CC(=O)Cc1cc(O)c2ccccc2c1OC(=O)c1ccccc1	-7.5%	?	-25.5%[46.1 µM]	-73.3*	1.9%	-19.2%[46.1 µM]
O=C1C(=O)c2ccccc2C([O-])=C1[n+]1ccccc1	5.9%	.	.	-36.1	.	.
Clc1cccc(Cl)c1C[n+]1cccc2ccccc21	?	-27.6%	?	-81.3*	-17.9%	?
CCOC(=O)c1cc(NC(=O)c2ccccc2)c(=O)n2c1oc1ccc(Cl)cc12	.	-25.8%	4.5%[46.1 µM]	-8.2	-23.1%	?
CCOC(=O)c1c(-c2ccccc2Cl)cn2ccccc12	?	.	13µM*	?	.	?
O=C(/C=C/c1ccccc1)NC(NC(=S)Nc1cc(Cl)ccc1Cl)C(Cl)(Cl)Cl (stereo not given)	?	10µM*	?	-1.6	?	?
Cc1ccc(CNC(=O)Cn2c(=O)cc(-c3ccccc3)c3c(C)nn(C)c32)cc1	.	-1.0%	-3.2%[46.1 µM]	13.1	6.4%	.
Cc1cc(C)n(-c2nc(Nc3ccccc3C)nc(-n3nc(C)cc3C)n2)n1	.	.	.	-97.3*	.	1.9%
SMILES	HCV inh	Vaccinia mCherry	Lassa entry inh	HCMV inh	VACV Venus inh	Marburg entry inh
Cc1cc(C)n(-c2nc(NCC3CCCO3)c3c4c(sc3n2)COC(C)(C)C4)n1 (stereo not given)	?	.	?	-29.2	?	?
CCOC(=O)c1ccc(NC(=O)CCc2nc(-c3ccccc3)no2)cc1	?	-24.4%	?	-3.2	-27.6%	?
COCc1c(C(=O)N2CCN(c3ccccc3O)CC2)cnn1-c1nccc(-c2cccs2)n1	.	-14.2%	.	.	-14.5%	.
Cc1ccc(S(=O)(=O)NCC2CCC(C(=O)NCCc3ccccc3)CC2)cc1 (stereo not given)	.	-4.6%	8.6%[46.1 µM]	0.0	-5.2%	.
COc1cc(CC(=O)Nc2cccc(S(=O)(=O)N(C)c3ccccc3)c2)cc(OC)c1OC	10µM*	.	.	?	.	.
COC(=O)c1[nH]c2ccc(C)cc2c1NC(=O)CN1CCC(C)CC1	?	-25.8%	-26.4%	-30.4	-18.6%	3.6%
C[C@H](CO)N1C[C@H](C)[C@@H](CN(C)C(=O)Nc2ccc(C(F)(F)F)cc2)Oc2c(NS(=O)(=O)c3cn(C)cn3)cccc2C1=O	2.82µM*	-16.8%	.	-10.1	-10.4%	.
COc1ccc(O)c(C(=O)c2cnc3c(c2)c(=O)[nH]c(=O)n3C)c1	?	?	16.9%	14.7	-12.9%	-0.4%
Cc1ccc(N(CCCCN2C(=O)c3ccccc3C2=O)C(=O)c2cccs2)cc1	-1.8%	-21.5%	?	-83.4*	-12.6%	?
Clc1cccc(Nc2ncnc3ccc(Br)cc23)c1	?	-10.3%	-24.3%	-62.5*	?	?
Cc1nc2ncnn2c(N2CCN(c3cccc(C(F)(F)F)c3)CC2)c1C	0.891µM*	.	?	-101.0*	.	-14.8%
CCCCN(CC)c1nc(-c2ccccc2F)nc2ccccc12	.	-2.1%	11.7%[46.1 µM]	-9.3	-6.9%	.
CCOc1ccc2nc(NC(=O)c3ccc(OCC4CCCO4)cc3)sc2c1 (stereo not given)	3.98µM*	-4.5%	-14.1%	?	-11.4%	-29.9%[46.1 µM]
COCCCNC(=O)c1oc2c(c1C)-c1nn(Cc3ccc(Cl)cc3)cc1CC2	.	-29.5%	-12.4%[46.1 µM]	-17.0	-19.9%	.
CC(=O)Nc1ccc(NC(=O)Cn2c(=O)n(-c3ccc(C)cc3)c(=O)c3oc4ccccc4c32)cc1	-5.9%	-10.6%	?	-64.9*	-7.4%	?
CC1(C)OC(=O)C(=CC2=NCCC2)C(=O)O1	.	.	.	.	.	0.5%
C=CCC[C@@H](Cc1ccc(F)cc1)C(=O)OC[C@@H](Cc1c[nH]c2ccccc12)NC(=O)[C@@H](CC=C)CC(=O)N(CCO)Cc1ccccc1	?	-23.0%	.	-16.8	?	.
Cc1c(C=O)ccc(N(C)C)c1C	.	37.7%	.	.	-8.7%	.
Cc1ccc(Cl)cc1N1CCN(C(=O)C2CCN(S(C)(=O)=O)CC2)CC1	-13.7%	i	-28.5%[46.1 µM]	-63.7*	-6.8%	?
CN(C(=O)c1cnc(N2CCN(c3ncccn3)CC2)c2ccccc12)c1ccc(Cl)cc1	?	-16.4%	?	?	-5.4%	?

Screening results from PubChem.
